This note sets out measurements from PubChem BioAssay (NCATS).

“And” between values parts separate entries of the source, which are not always exact repeats. Identical values can stand only once. Records with an inconclusive call do not appear. The source made the active and inactive calls. The call rests on the fitted dose curve; in most records, active means well fitted curve in the direction sought with a large enough effect; inconclusive means small, poorly fitted or top-dose-only effect, or another doubt; inactive means no such curve, though single readings can be large; an effect the other way counts as inactive or inconclusive.
Further: nearly all actives have a fitted effect of over 70% in size.
On the % scale 0 is the no-effect control and ±100 the full control effect; potency means the concentration at half of the fitted maximal effect.

The first assay can be described thus: Primary qHTS for inhibitors of nuclear receptor binding SET domain protein 2 (NSD2) in an isogenic RCH-ACV NSD2 p.E1099K mutant (9B) (AID 1645876). The note with it: RCH-ACV NSD2 E1099K (9B) viability, CellTiter-Glo, 72 h; series mostly up to 44.9 µM; activity change, negative = viability loss: at the top concentration. In general terms: qHTS replaces the single test concentration by a dilution series.
Take `CCC(=O)N[C@@H]1Cc2ccccc2[C@H](c2ccccc2)C1`: the “activity change, negative = viability loss” value is -24.8% (inactive).

For the compound `Cc1cc(Nc2ncc(Cl)c(Nc3ccccc3S(=O)(=O)C(C)C)n2)c(OC(C)C)cc1C1CCNCC1`, the Potency was 3.25 µM (active) and 5.25 µM (active).

In the case of `O=C1NC(=Nc2ccccc2F)S/C1=C\c1ccc(C(=O)O)cc1`, the call was inactive.

For the compound `CNC(=O)COC(=O)NCCC1CCN(c2cccc(C)n2)CC1`, the “activity change, negative = viability loss” value was -3.9% (inactive).

Consider `CCn1c2ccccc2c2cc(CNC)ccc21`, for which the Potency was 23 µM (active).

As for `Cc1cc(C)c(S(=O)(=O)N(Cc2ccc(-c3cccc(S(C)(=O)=O)c3)cc2)Cc2ccc(C(F)(F)F)o2)c(C)c1`, the compound was classed as inactive.

Regarding `O=C(Nc1cccnn1)N1CCC(=Cc2cccc(Oc3ccc(C(F)(F)F)cn3)c2)CC1`, the Potency was 11.5 µM (active).

In the case of `Cc1ccc(C(=O)Nc2ccc(Oc3cc4cnn(C)c4cc3-c3cn[nH]c3)c(F)c2)c(=O)n1-c1ccc(F)cc1`, the Potency is 2.9 µM (active) and 5.9 µM (active).

On to `N[C@@H](CC(=O)N1CCn2c(nnc2C(F)(F)F)C1)Cc1[nH]nc2c(F)c(F)ccc12`, for which the “activity change, negative = viability loss” value was -1.61% (inactive).

`CO[C@@H]1COCC[C@@H]1N[C@@H]1CC[C@@](C(=O)N2CCc3ncc(C(F)(F)F)cc3C2)(C(C)C)C1`: the “activity change, negative = viability loss” value is 4.65% [at 17.3 µM] (inactive).

For the compound `Cc1nn(C)c(COc2ccc(N3CCN(S(=O)(=O)N(C)C)CC3)cc2)c1-c1cccc2c(CCCOc3cccc4ccccc34)c(C(=O)O)n(CCN3CCOCC3)c12`, the Potency entry was “inactive”.

Consider `CC1(C)CC(=O)N(CCCCN2CCN(c3ncccn3)CC2)C(=O)C1`, for which the result was inactive.

For `CCCCN(CCCC)C(=O)CN1C[C@H](c2ccc3c(c2)OCO3)[C@@H](C(=O)O)[C@@H]1c1ccc(OC)cc1`, the Potency entry was “inactive”.

In the case of `CNC(=O)c1ccc(Nc2ncc(C(F)(F)F)c(NCc3nccnc3N(C)S(C)(=O)=O)n2)cc1`, the Potency was 2.58 µM (active) and 1.66 µM (active).

Take `O=C(O)c1n[nH]c2c1C[C@H]1C[C@@H]21`: the result was inactive.

Regarding `O=C1CC(c2ccc([N+](=O)[O-])cc2)=NN1c1ccccc1`, the “activity change, negative = viability loss” value was -22.9% (inactive).

For the compound `O=C(COc1ccc(Cl)cc1)NC1CCC(NC(=O)COc2ccc(Cl)cc2)CC1` (centres undefined), the “activity change, negative = viability loss” value was -8.09% (inactive).

Turning to `Cc1cc(N2CCCCC2)nc2ccccc12`, the “activity change, negative = viability loss” value was 2.91% (inactive).

In the case of `Cc1[nH]cnc1C1CCN(c2nc3cccc4c3n2CCC4=O)CC1`, the “activity change, negative = viability loss” value was -2.88% (inactive).

With `C=C1CC[C@@H]2[C@](C)(CO)[C@H](O)CC[C@@]2(C)[C@@H]1C/C=C1/C(=O)OC[C@H]1O`, the Potency was 8.33 µM (active).

Consider `NC(Cc1c[nH]c2ccccc12)C(=O)NC(CCC(=O)O)C(=O)O` (centres undefined), for which the “activity change, negative = viability loss” value is -9.45% (inactive).

`CC(=O)NCCCCn1c2c(c3ccccc31)C(=O)NCC2`: the outcome was inactive.

Take `CN1CCC(c2c[nH]c3ccc(NC(=O)c4ccc(F)cc4)cc23)CC1`: the “activity change, negative = viability loss” value is -2.46% (inactive).

Turning to `O=c1c2cccnc2n(-c2cccc([N+](=O)[O-])c2)c(=O)n1Cc1ccncc1`, the “activity change, negative = viability loss” value is 4.7% (inactive).

For the compound `CCc1cc2c(=O)c(-c3nc4ccccc4s3)coc2c(CN2CCCCC2)c1O`, the “activity change, negative = viability loss” value was -1.31% [at 17.3 µM] (inactive).

For the compound `COc1cc(NC(=O)c2ccccn2)ccc1Cl`, the “activity change, negative = viability loss” value is -17.2% (inactive).

For the compound `CCn1nnnc1NCc1ccc(C(C)C)cc1`, the “activity change, negative = viability loss” value was -5.28% (inactive).

Take `OC[C@H]1O[C@@H](n2cnc3c2NC=NC[C@H]3O)C[C@@H]1O`: the Potency entry was “inactive”.

In the case of `CC(C)Nc1cc(-c2c[nH]c(C(=O)N[C@H](CO)c3cccc(Cl)c3)c2)c(Cl)cn1`, the Potency was 20.5 µM (active) and 2.95 µM (active).

With `CCc1c(CC(N)=O)c2cc(OCCCP(=O)(O)O)ccc2n1Cc1ccccc1`, the outcome was inactive.

Regarding `CCCCNC(=O)[C@@H]1Cc2ccccc2N1C(=O)[C@@H](N)CC`, the “activity change, negative = viability loss” value was 4.91% (inactive).

With `CNC(=O)Nc1ccc(OC)c(NC(=O)NC(=O)c2cc(F)c(F)cc2Cl)c1`, the compound was classed as inactive.

With `COc1cccc(-c2ccc([C@@H](Oc3cc(-c4ccc(C[C@H](N)C(=O)O)cc4)nc(N)n3)C(F)(F)F)cc2)c1`, the “activity change, negative = viability loss” value is -24.6% (inactive).

As for `Cc1nc2c(-c3cnc(N)nc3)nc(N3CCOCC3)nc2n1C(C)C`, the Potency was 72.8 nM (active) and 132 nM (active).

Regarding `CN(C)C/C=C/C(=O)Nc1ccc(C(=O)Nc2cccc(Nc3ncc(Cl)c(-c4c[nH]c5ccccc45)n3)c2)cc1`, the Potency was 18.3 nM (active) and 52.5 nM (active).

Consider `O=C1N(CC2CCCCN2)CCN1c1ccccc1` (centres undefined), for which the call was inactive.

Consider `CON(C)C(=O)N1N=C(c2cc(F)ccc2F)S[C@@]1(CCCN)c1ccccc1`, for which the Potency was 9.2 nM (active) and 14.8 nM (active).

Consider `COc1ccc2cc(OCC3(C(=O)O)CN(C(=O)c4ccc(F)cc4)C3)ccc2c1`, for which the call was inactive.

Consider `FC(F)(F)c1cc(C(F)(F)F)c2ccc3nc(-c4nnco4)cn3c2n1`, for which the result was inactive.

For the compound `O=C(NCC(=O)N1CC[C@H](NC2CCC(O)(c3ccc(-c4ncccn4)cn3)CC2)C1)c1cccc(C(F)(F)F)c1` (some centres undefined), the “activity change, negative = viability loss” value is -3.25% (inactive).

Another assay in a line: Primary qHTS for inhibitors of nuclear receptor binding SET domain protein 2 (NSD2) in an RCH-ACV wild type WT cells (2C) (AID 1645877). The note with it: RCH-ACV (leukaemia line) NSD2 WT (2C) viability, CellTiter-Glo, 72 h; series mostly up to 44.9 µM; activity change, negative = cell killing: at the top concentration.
Take `CCC(=O)N[C@@H]1Cc2ccccc2[C@H](c2ccccc2)C1`: the “activity change, negative = cell killing” value is -20.6% (inactive).

Regarding `Cc1cc(Nc2ncc(Cl)c(Nc3ccccc3S(=O)(=O)C(C)C)n2)c(OC(C)C)cc1C1CCNCC1`, the Potency was 2.9 µM (active) and 3.72 µM (active).

`O=C1NC(=Nc2ccccc2F)S/C1=C\c1ccc(C(=O)O)cc1`: the outcome was inactive.

On to `CNC(=O)COC(=O)NCCC1CCN(c2cccc(C)n2)CC1`, for which the call was inactive.

With `CCn1c2ccccc2c2cc(CNC)ccc21`, the Potency was 23 µM (active).

`Cc1cc(C)c(S(=O)(=O)N(Cc2ccc(-c3cccc(S(C)(=O)=O)c3)cc2)Cc2ccc(C(F)(F)F)o2)c(C)c1`: the compound was called inactive.

For the compound `O=C(Nc1cccnn1)N1CCC(=Cc2cccc(Oc3ccc(C(F)(F)F)cn3)c2)CC1`, the Potency was 10.3 µM (active).

In the case of `Cc1ccc(C(=O)Nc2ccc(Oc3cc4cnn(C)c4cc3-c3cn[nH]c3)c(F)c2)c(=O)n1-c1ccc(F)cc1`, the Potency is 2.9 µM (active) and 3.72 µM (active).

Consider `N[C@@H](CC(=O)N1CCn2c(nnc2C(F)(F)F)C1)Cc1[nH]nc2c(F)c(F)ccc12`, for which the “activity change, negative = cell killing” value is 2.5% (inactive).

As to `CO[C@@H]1COCC[C@@H]1N[C@@H]1CC[C@@](C(=O)N2CCc3ncc(C(F)(F)F)cc3C2)(C(C)C)C1`, the “outcome” value was “inactive [at 17.3 µM]”.

With `Cc1nn(C)c(COc2ccc(N3CCN(S(=O)(=O)N(C)C)CC3)cc2)c1-c1cccc2c(CCCOc3cccc4ccccc34)c(C(=O)O)n(CCN3CCOCC3)c12`, the Potency result is “inactive”.

As for `CC1(C)CC(=O)N(CCCCN2CCN(c3ncccn3)CC2)C(=O)C1`, the outcome was inactive.

With `CCCCN(CCCC)C(=O)CN1C[C@H](c2ccc3c(c2)OCO3)[C@@H](C(=O)O)[C@@H]1c1ccc(OC)cc1`, the Potency result was “inactive”.

As to `CNC(=O)c1ccc(Nc2ncc(C(F)(F)F)c(NCc3nccnc3N(C)S(C)(=O)=O)n2)cc1`, the Potency is 2.05 µM (active) and 1.86 µM (active).

`O=C(O)c1n[nH]c2c1C[C@H]1C[C@@H]21`: the result was inactive.

As to `O=C(COc1ccc(Cl)cc1)NC1CCC(NC(=O)COc2ccc(Cl)cc2)CC1` (centres undefined), the “activity change, negative = cell killing” value was -14% (inactive).

With `Cc1cc(N2CCCCC2)nc2ccccc12`, the compound was classed as inactive.

For the compound `Cc1[nH]cnc1C1CCN(c2nc3cccc4c3n2CCC4=O)CC1`, the “activity change, negative = cell killing” value is -2.11% (inactive).

With `C=C1CC[C@@H]2[C@](C)(CO)[C@H](O)CC[C@@]2(C)[C@@H]1C/C=C1/C(=O)OC[C@H]1O`, the Potency is 7.42 µM (active).

In the case of `NC(Cc1c[nH]c2ccccc12)C(=O)NC(CCC(=O)O)C(=O)O` (centres undefined), the “activity change, negative = cell killing” value is -14% (inactive).

As to `CC(=O)NCCCCn1c2c(c3ccccc31)C(=O)NCC2`, the “activity change, negative = cell killing” value is -0.627% (inactive).

For the compound `CN1CCC(c2c[nH]c3ccc(NC(=O)c4ccc(F)cc4)cc23)CC1`, the “activity change, negative = cell killing” value is -4.08% (inactive).

`O=c1c2cccnc2n(-c2cccc([N+](=O)[O-])c2)c(=O)n1Cc1ccncc1`: the call was inactive.

Regarding `CCc1cc2c(=O)c(-c3nc4ccccc4s3)coc2c(CN2CCCCC2)c1O`, the “activity change, negative = cell killing” value was -6.84% [at 17.3 µM] (inactive).

As to `COc1cc(NC(=O)c2ccccn2)ccc1Cl`, the “activity change, negative = cell killing” value was -13.7% (inactive).

For `CCn1nnnc1NCc1ccc(C(C)C)cc1`, the “activity change, negative = cell killing” value was -5.45% (inactive).

On to `OC[C@H]1O[C@@H](n2cnc3c2NC=NC[C@H]3O)C[C@@H]1O`, for which the Potency entry is “inactive”.

Take `CC(C)Nc1cc(-c2c[nH]c(C(=O)N[C@H](CO)c3cccc(Cl)c3)c2)c(Cl)cn1`: the Potency was 8.17 µM (active) and 2.95 µM (active).

On to `CCc1c(CC(N)=O)c2cc(OCCCP(=O)(O)O)ccc2n1Cc1ccccc1`, for which the call was inactive.

`CCCCNC(=O)[C@@H]1Cc2ccccc2N1C(=O)[C@@H](N)CC`: the outcome was inactive.

On to `CNC(=O)Nc1ccc(OC)c(NC(=O)NC(=O)c2cc(F)c(F)cc2Cl)c1`, for which the outcome was inactive.

Turning to `COc1cccc(-c2ccc([C@@H](Oc3cc(-c4ccc(C[C@H](N)C(=O)O)cc4)nc(N)n3)C(F)(F)F)cc2)c1`, the “activity change, negative = cell killing” value is -21.4% (inactive).

With `Cc1nc2c(-c3cnc(N)nc3)nc(N3CCOCC3)nc2n1C(C)C`, the Potency is 72.8 nM (active) and 132 nM (active).

Turning to `CN(C)C/C=C/C(=O)Nc1ccc(C(=O)Nc2cccc(Nc3ncc(Cl)c(-c4c[nH]c5ccccc45)n3)c2)cc1`, the Potency was 18.3 nM (active) and 46.8 nM (active).

Regarding `O=C1N(CC2CCCCN2)CCN1c1ccccc1` (centres undefined), the compound was classed as inactive.

For `CON(C)C(=O)N1N=C(c2cc(F)ccc2F)S[C@@]1(CCCN)c1ccccc1`, the Potency is 6.5 nM (active) and 13.2 nM (active).

`COc1ccc2cc(OCC3(C(=O)O)CN(C(=O)c4ccc(F)cc4)C3)ccc2c1`: the “activity change, negative = cell killing” value was 7.38% (inactive).

As for `FC(F)(F)c1cc(C(F)(F)F)c2ccc3nc(-c4nnco4)cn3c2n1`, the “activity change, negative = cell killing” value is 0.197% (inactive).

Turning to `O=C(NCC(=O)N1CC[C@H](NC2CCC(O)(c3ccc(-c4ncccn4)cn3)CC2)C1)c1cccc(C(F)(F)F)c1` (some centres undefined), the “activity change, negative = cell killing” value was 2.26% (inactive).
